Among all 56,000 sequences or so, about 4,700 (8.4%) were called active. Cut-off read from the data, not from the text of the source: active = GI50 up to about 1.1 µM and inactive = higher. Shown is part of a subset that was picked to be rich in actives. Measured potencies and affinities stand elsewhere.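 Compound exposure: 48 hours, 5 concentrations, 96-well plates. Here, GI50 denotes the concentration required for 50% inhibition of growth.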

The test system of the assay is NCI-H460. The assay is described as follows: NCI tumour cell line growth inhibition, 48 h.
On to “[Bis(aminomethyl)tetramethylenesilane]tetrachloropaltinum(IV), CHEMBL2146189”, for which the GI50 came out at 314 nM. The figure for “[Bis(aminomethyl)dimethylsilane]tetrachloroplatinum(IV), CHEMBL2146190” is 577 nM; for “[Bis(aminomethyl)ethylmethylsilane]tetrachloroplatinum(IV), CHEMBL2146192” it is 774 nM.

As to “cis-Bis[[(trimethylsilyl)methyl]amino]tetrachloroplatinum(IV), CHEMBL2146191”, the GI50 was found to be 9770 nM. The same measure for “[Bis(aminomethyl)pentamethylenesilane]dichloropaltinum(II), CHEMBL2146202”: 312 nM; for “[Bis(aminomethyl)tetramethylenesilane]dichloropaltinum(II), CHEMBL2146205”: 2640 nM; for “mu-(1,7-nanodiamine-N,N')bis-(cis-aminedichloroplatimum (II)), CHEMBL2146215”: 1610 nM.

The substance “[Bis(aminomethyl)pentamethylenesilane]tetrachloropaltinum(IV), CHEMBL2146204” displayed a GI50 of 206 nM. The same measure for “[Bis(aminomethyl)dimethylsilane]dichloroplatinum (II), CHEMBL2146201”: 3370 nM; for “[Bis(aminomethyl)diethylsilane]tetrachloroplatinum(IV), CHEMBL2146203”: 438 nM. The figure for CISPLATIN, CHEMBL11359 is 579 nM.

(Values after ChEMBL document CHEMBL1201862, “PubChem BioAssay data set” (2004).)
